Measured values from PubChem BioAssay (Tox21).
Unmarked numbers belong to inactive results. Inconclusive results are not listed. Where a call stands in place of a potency, no number is given. Active and inactive are the calls of the source. Unless noted, calls follow the shape of the full dose curve.

Key:
[1] = target: Gonadotropin-releasing hormone receptor (Homo sapiens) (UniProt P30968); assay: Human gonadotropin-releasing hormone receptor (GnRHR) small molecule agonists, calcium flux assay in GnRHR-HEK293 cells (AID 1920063); also: nearly all actives have a fitted effect of over 35% in size
Procedure, shortened: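 Stable human GnRHR HEK293 line. 18 h plating, then calcium dye for 1 h at 37 C. Agonist-mode compound addition from DMSO stocks; fluorescence monitored 3 min.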

[2] = target: KiSS-1 receptor (Homo sapiens) (UniProt Q969F8); assay: Human kisspeptin (KISS1R) small molecule agonists, calcium flux assay in KISS1R-HEK293 cells (AID 1920064; active = well fitted activation curve with a large enough effect in the repeat runs)
Procedure, shortened: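 After overnight (18 h) culture at 37 C/5% CO2, human KISS1R-HEK293 cells received calcium dye for 1 h, then test compound; emission at 540 nm (excitation 480 nm) was tracked for 3 min.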

[3] = G protein-coupled receptor (GPCR) small molecule agonists, calcium flux assay: HEK293 wild type cell line counter screen (AID 1920065)
Procedure, shortened: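 Following 18 h incubation at 37 C/5% CO2, plates got calcium dye for 1 h; compounds, ATP or DMSO were then pinned in and fluorescence followed kinetically (480/540 nm).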

[4] = p53 small molecule agonists, cell-based qHTS assay with human liver microsomes (AID 1963577);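 also: p53 response element beta-lactamase reporter cells with liver microsomes plus NADPH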
Procedure, shortened: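 Reporter activation was measured by LiveBLAzer fluorescence intensity in p53RE-bla cells, which had been exposed to compounds for 16 h at 37 C alongside 0.5 mg/mL human liver microsomes and 0.5 mg/mL NADPH (final concentrations).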

[5] = p53 small molecule agonists, cell-based qHTS assay with human liver microsomes: qHTS cell viability counter screen (AID 1963579); also: nearly all actives have a fitted effect of over 45% in size
Procedure, shortened: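 HLM-supplemented (0.5 mg/mL final) and NADPH-supplemented (0.5 mg/mL final) p53RE-bla cultures, 4,000 cells per well, were dosed with compounds in DMSO for 16 h at 37 C; luminescent ATP detection (CellTiter-Glo, 30 min, room temperature) quantified surviving cells.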

[6] = p53 small molecule agonists, cell-based qHTS assay with rat liver microsomes: qHTS cell viability counter screen (AID 1963580); also: nearly all actives have a fitted effect of over 45% in size
Procedure, shortened: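 Cytotoxicity counter screen: intracellular ATP measured by CellTiter-Glo luminescence in the same wells as the beta-lactamase reporter read, on HCT-116 p53RE-bla cells exposed 16 h at 37 C to compounds with rat liver microsomes and NADPH, each 0.5 mg/mL final.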

[7] = p53 small molecule agonists, cell-based qHTS assay: qHTS cell viability counter screen (AID 1963581); also: nearly all actives have a fitted effect of over 45% in size
Procedure, shortened: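 qHTS counter screen: 16 h compound exposure at 37 C of p53RE-bla HCT-116 cells (4,000 per well, seeded 5 h prior), cell viability by ATP luminescence.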

[8] = p53 small molecule agonists, cell-based qHTS assay (AID 1963582; active = well fitted activation curve with a large enough effect in the signal ratio in the repeat runs, not every such curve was filed as active; the % refers to the signal ratio)
Procedure, shortened: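 Measured: fluorescence from cleaved LiveBLAzer substrate. System: p53RE-bla cells, 16 h compound treatment at 37 C, 2 h substrate step at room temperature.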

[9] = target: 5-hydroxytryptamine receptor 2A (Homo sapiens) (UniProt P28223); assay: 5-hydroxytryptamine receptor 2A (HTR2A) small molecule agonists, cell-based qHTS assay (AID 1963587); also: nearly all actives have a fitted effect of over 30% in size; also: potency is read from the fitted curve at half-maximal effect
Procedure, shortened: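 CHO cells stably expressing human HTR2A, plated 18 h, loaded with calcium dye 1 h at 37 C. Agonist mode: compounds added and intracellular calcium fluorescence recorded kinetically for 2 min at 1 sec intervals.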

[10] = target: Muscarinic acetylcholine receptor M1 (Homo sapiens) (UniProt P11229); assay: Cholinergic receptor muscarinic 1 (CHRM1) small molecule antagonists, cell-based qHTS assay (AID 1963588); also: nearly all actives have a fitted effect of over 40% in size; also: potency is read from the fitted curve at half-maximal effect
Procedure, shortened: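 Compounds were tested at 15 concentrations in three independent runs. Dye-loaded CHRM1-CHO cells were exposed 5 min at room temperature before stimulation by acetylcholine added at 50nM. Intracellular calcium was read kinetically on FDSS for 3 min.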

[11] = target: Muscarinic acetylcholine receptor M1 (Homo sapiens) (UniProt P11229); assay: Cholinergic receptor muscarinic 1 (CHRM1) small molecule agonists, cell-based qHTS assay (AID 1963589); also: nearly all actives have a fitted effect of over 35% in size
Procedure, shortened: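 Kinetic fluorescence (1 s intervals) of calcium-sensitive dye in human M1 CHO cells after compound addition; cells pre-incubated 18 h at 37 C/5% CO2 and dye-loaded 1 h.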

[12] = target: Beta-2 adrenergic receptor (Homo sapiens) (UniProt P07550); assay: Adrenergic beta2 receptor (ADRB2) small molecule antagonists, cell-based qHTS assay (AID 1963592); also: series mostly up to about 92 µM; nearly all actives have a fitted effect of over 50% in size
Procedure, shortened: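 Assay format: CHO-ADRB2 cells, 18-20hr seeding at 37C/5% CO2, then compound plus 1nM isoproterenol agonist mix for 0.5hr RT. Homogeneous time-resolved fluorescence cAMP detection after 1hr, expressed as 665/615 nm ratio.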

[13] = target: Beta-2 adrenergic receptor (Homo sapiens) (UniProt P07550); assay: Adrenergic beta2 receptor (ADRB2) small molecule agonists, cell-based qHTS assay (AID 1963593);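 also: CHO cells stably overexpressing human ADRB2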
Procedure, shortened: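 CHO cells stably over-expressing ADRB2 were plated overnight at 37C, then dosed with compounds plus a stimulation mix containing 100uM IBMX and 25uM Ro-20-1724 for 0.5hr at room temperature. cAMP was measured by HTRF competition, 1hr.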

[14] = target: D(2) dopamine receptor (Homo sapiens) (UniProt P14416); assay: Dopamine D2 receptor (DRD2) small molecule agonists, cell-based qHTS assay (AID 1963594); also: nearly all actives have a fitted effect of over 35% in size
Procedure, shortened: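 HEK293 cells stably expressing human DRD2, pre-treated with PDE inhibitor Ro20-1724 (0.1 mM final) and compound 10 min at room temperature, then stimulated with NKH477 (200nM […]) for 30 min. cAMP read by HTRF (665/620 nm).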

[15] = target: D(2) dopamine receptor (Homo sapiens) (UniProt P14416); assay: Dopamine D2 receptor (DRD2) small molecule antagonists, cell-based qHTS assay (AID 1963595; active = well fitted inhibition curve with a large enough effect in the signal ratio in the repeat runs, with a control signal flat; the % refers to the signal ratio; also: potency is read from the fitted curve at half-maximal effect)
Procedure, shortened: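 Human DRD2 antagonist qHTS measuring cAMP by HTRF. The cells are exposed to compound for 10 min, then to NKH477 (200 nM) and quinpirole (12 nM) for 30 min at RT, with Ro20-1724 (0.1 mM) present throughout.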

[16] = p53 small molecule agonists, cell-based qHTS assay with rat liver microsomes (AID 1963578)
Procedure, shortened: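 Compound in DMSO added to p53RE-bla cells 5 h post-plating; rat microsomes/NADPH 0.5 mg/mL final; 16 h, 37 C; LiveBLAzer 2 h RT.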

[17] = target: 5-hydroxytryptamine receptor 2A (Homo sapiens) (UniProt P28223); assay: 5-hydroxytryptamine receptor 2A (HTR2A) small molecule antagonists, cell-based qHTS assay (AID 1963586); also: nearly all actives have a fitted effect of over 45% in size
Procedure, shortened: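 CHO cells stably expressing human HTR2A were plated for 18 h at 37 C, then loaded with calcium dye for 1 h. Compounds were preincubated 5 min at room temperature before DOI (4 nM solution) was added. Kinetic fluorescence was read for 3 min.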

[18] = cAMP Responsive Elements (CRE) small molecule agonists, cell-based qHTS assay (AID 1963590)
Procedure, shortened: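 Test agents in DMSO were incubated 3 h at 37 C/5% CO2 with CRE-bla HEK 293T cells seeded 18 h earlier; LiveBLAzer B/G FRET substrate was added and read after 2 h at room temperature.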

[19] = cAMP Responsive Elements (CRE) small molecule antagonists, cell-based qHTS assay (AID 1963591; active = well fitted inhibition curve with a large enough effect in the signal ratio in the repeat runs, not every such curve was filed as active; the % refers to the signal ratio; also: potency is read from the fitted curve at half-maximal effect)
Procedure, shortened: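 Reporter line CRE-bla HEK 293T in dialyzed-FBS DMEM; cells preincubated 18 h, treated 3 h with compound plus NKH477 (0.25 uM final); LiveBLAzer FRET, 2 h RT.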

Sequence of D(2) dopamine receptor (Homo sapiens) (P14416 whole entry, looked up): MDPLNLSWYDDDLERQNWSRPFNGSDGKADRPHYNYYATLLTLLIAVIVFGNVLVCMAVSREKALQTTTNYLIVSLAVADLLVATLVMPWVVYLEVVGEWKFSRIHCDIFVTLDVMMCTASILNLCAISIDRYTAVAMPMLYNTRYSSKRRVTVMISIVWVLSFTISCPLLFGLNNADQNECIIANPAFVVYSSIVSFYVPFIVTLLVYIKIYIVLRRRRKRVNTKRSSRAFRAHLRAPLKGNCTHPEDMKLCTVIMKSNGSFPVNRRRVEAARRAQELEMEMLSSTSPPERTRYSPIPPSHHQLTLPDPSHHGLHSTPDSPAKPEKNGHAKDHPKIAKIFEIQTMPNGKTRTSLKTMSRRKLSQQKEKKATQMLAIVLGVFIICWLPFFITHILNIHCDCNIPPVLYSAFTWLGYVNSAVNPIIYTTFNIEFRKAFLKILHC
Sequence of Gonadotropin-releasing hormone receptor (Homo sapiens) (P30968 whole entry, looked up): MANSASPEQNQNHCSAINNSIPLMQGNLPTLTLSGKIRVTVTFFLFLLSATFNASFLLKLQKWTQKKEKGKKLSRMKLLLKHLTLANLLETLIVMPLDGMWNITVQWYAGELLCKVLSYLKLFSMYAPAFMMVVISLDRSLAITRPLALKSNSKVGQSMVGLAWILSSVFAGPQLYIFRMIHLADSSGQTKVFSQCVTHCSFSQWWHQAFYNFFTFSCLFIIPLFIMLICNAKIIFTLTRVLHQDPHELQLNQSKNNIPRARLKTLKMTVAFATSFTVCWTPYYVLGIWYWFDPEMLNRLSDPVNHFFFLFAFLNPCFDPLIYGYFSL
Sequence of 5-hydroxytryptamine receptor 2A (Homo sapiens) (P28223 whole entry, looked up): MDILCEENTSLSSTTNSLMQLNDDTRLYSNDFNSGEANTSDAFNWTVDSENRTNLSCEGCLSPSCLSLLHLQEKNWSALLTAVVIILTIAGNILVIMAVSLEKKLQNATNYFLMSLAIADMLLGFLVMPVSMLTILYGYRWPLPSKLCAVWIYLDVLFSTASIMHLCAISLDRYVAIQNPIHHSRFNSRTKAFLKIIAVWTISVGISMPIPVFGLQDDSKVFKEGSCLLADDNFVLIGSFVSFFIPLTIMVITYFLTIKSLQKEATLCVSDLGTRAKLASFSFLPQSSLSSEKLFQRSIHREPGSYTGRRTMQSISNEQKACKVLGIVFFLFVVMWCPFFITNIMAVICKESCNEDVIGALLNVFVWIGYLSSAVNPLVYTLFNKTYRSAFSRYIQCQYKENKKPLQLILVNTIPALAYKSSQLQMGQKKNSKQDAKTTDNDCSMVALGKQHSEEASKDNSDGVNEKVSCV
Sequence of Muscarinic acetylcholine receptor M1 (Homo sapiens) (P11229 whole entry, looked up): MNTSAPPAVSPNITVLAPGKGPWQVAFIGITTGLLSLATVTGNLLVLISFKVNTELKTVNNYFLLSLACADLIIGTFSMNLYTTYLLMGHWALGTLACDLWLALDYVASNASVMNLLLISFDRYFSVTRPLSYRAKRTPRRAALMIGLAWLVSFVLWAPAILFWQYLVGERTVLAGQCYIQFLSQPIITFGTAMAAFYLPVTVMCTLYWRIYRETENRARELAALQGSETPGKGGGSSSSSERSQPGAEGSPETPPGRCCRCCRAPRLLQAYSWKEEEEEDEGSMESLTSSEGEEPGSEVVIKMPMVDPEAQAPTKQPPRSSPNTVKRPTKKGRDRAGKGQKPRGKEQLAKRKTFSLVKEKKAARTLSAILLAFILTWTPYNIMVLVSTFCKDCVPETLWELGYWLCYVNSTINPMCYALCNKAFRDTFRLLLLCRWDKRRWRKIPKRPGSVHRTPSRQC
Sequence of Beta-2 adrenergic receptor (Homo sapiens) (P07550 whole entry, looked up): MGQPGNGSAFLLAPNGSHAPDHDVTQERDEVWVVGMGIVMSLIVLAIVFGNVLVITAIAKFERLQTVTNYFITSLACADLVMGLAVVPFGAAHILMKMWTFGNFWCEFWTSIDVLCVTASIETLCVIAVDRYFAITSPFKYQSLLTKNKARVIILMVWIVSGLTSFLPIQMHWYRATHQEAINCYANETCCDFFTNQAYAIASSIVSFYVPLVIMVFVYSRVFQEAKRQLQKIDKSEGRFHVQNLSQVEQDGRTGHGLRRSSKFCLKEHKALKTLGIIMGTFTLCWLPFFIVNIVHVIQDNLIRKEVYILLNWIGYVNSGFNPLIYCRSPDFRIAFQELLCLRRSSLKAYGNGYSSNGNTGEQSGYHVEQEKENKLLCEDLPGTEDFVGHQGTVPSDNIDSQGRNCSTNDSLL
Sequence of KiSS-1 receptor (Homo sapiens) (Q969F8 whole entry, looked up): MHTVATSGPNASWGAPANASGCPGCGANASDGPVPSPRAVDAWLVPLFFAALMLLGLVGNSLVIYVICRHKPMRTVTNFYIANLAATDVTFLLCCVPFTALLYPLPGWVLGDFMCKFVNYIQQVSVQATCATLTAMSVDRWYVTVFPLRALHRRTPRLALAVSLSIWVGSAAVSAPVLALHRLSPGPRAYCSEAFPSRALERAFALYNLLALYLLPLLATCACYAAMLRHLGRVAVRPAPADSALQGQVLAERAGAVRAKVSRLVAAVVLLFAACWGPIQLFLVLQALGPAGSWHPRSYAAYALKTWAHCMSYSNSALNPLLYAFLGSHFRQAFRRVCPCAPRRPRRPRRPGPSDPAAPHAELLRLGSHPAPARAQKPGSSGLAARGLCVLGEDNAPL

Row | SMILES | Potency [1] | outcome [2] | outcome [3] | Potency [4] | Potency [5] | Potency [6] | Potency [7] | Potency [8] | Potency [9] | Potency [10] | Potency [11] | Potency [12] | Potency [13] | Potency [14] | Potency [15] | Potency [16] | Potency [17] | Potency [18] | Potency [19]
1 | NS(=O)(=O)c1cc2c(cc1Cl)CN(C1CCCCC1)C2=O | inactive | inactive | inactive | inactive | inactive | inactive | inactive | inactive | inactive | inactive | inactive | inactive | inactive | inactive | inactive |  |  |  | 
2 | CCOCCn1c(C2CCN(CCc3ccc(C(C)(C)C(=O)O)cc3)CC2)nc2ccccc21 | inactive | inactive | inactive | inactive |  | inactive | inactive | inactive |  |  |  | inactive |  | inactive | inactive | inactive | inactive | inactive | inactive
3 | CCOC(=O)CC(=O)c1cc(F)c(Cl)nc1Cl |  | inactive | inactive | inactive | inactive | inactive | inactive | inactive | inactive | inactive | inactive |  | inactive | inactive | inactive | inactive |  | inactive | inactive
4 | COc1cc2c(N3CCN(C(=O)Nc4ccc(OC(C)C)cc4)CC3)ncnc2cc1OCCCN1CCCCC1 | inactive | inactive | inactive | inactive |  | inactive | inactive | inactive | inactive | inactive | inactive | inactive |  | inactive |  | inactive | inactive |  | inactive
5 | CCN(CC)CCNc1ccc(CNC=O)c2sc3ccc(OC)cc3c(=O)c12 | inactive |  | inactive | inactive |  |  | inactive |  | 3.89 µM (active) | 10.6 µM (active) | inactive | inactive | inactive | inactive |  | inactive | inactive | inactive | 21.7 µM (active)
6 | C[C@H](CCC(=O)NCC(=O)O)[C@H]1CC[C@H]2[C@@H]3[C@H](O)C[C@@H]4C[C@H](O)CC[C@]4(C)[C@H]3C[C@H](O)[C@]12C | inactive | inactive | inactive | inactive | inactive | inactive | inactive | inactive | inactive | inactive | inactive |  |  | inactive | inactive |  | inactive | inactive | 
7 | CC(COc1ccccc1)NC(C)C(O)c1ccc(O)cc1 (centres undefined) | inactive | inactive | inactive | inactive |  | inactive |  | inactive | inactive | inactive | inactive | inactive |  |  | 23.7 µM (active) | inactive |  | inactive | inactive
8 | Clc1nnc(Cl)c2ccccc12 | inactive | inactive | inactive |  | inactive | inactive | inactive |  |  | inactive | inactive | inactive |  | inactive |  | inactive | inactive |  | inactive
9 | CCCCCCCCCCCCCOP(=O)(O)O | inactive | inactive | inactive | inactive | inactive |  |  |  | inactive | inactive | inactive |  | inactive | inactive | inactive | inactive | inactive | inactive | inactive
10 | C=CC(=O)OCCCCCCCCCC | inactive | inactive | inactive | inactive | inactive |  |  | inactive | inactive | inactive | inactive | inactive | inactive | inactive | inactive | inactive | inactive | inactive | inactive
11 | O=[N+]([O-])c1c(Cl)cc(Cl)cc1Cl | inactive | inactive | inactive | inactive |  | inactive | inactive | inactive |  | inactive | inactive | inactive |  | inactive | inactive | inactive | inactive | inactive | inactive
12 | COc1ccc(N)c([N+](=O)[O-])c1 | inactive |  | inactive | inactive | inactive | inactive | inactive | inactive | inactive |  | inactive | inactive |  | inactive |  | inactive | inactive | inactive | inactive
13 | CCNc1nc(NC(C)(C)C)nc(OC)n1 |  |  | inactive | inactive | inactive | inactive | inactive | inactive | inactive | inactive |  | inactive |  | inactive | inactive | inactive | inactive | inactive | 
14 | O=C(CO)[C@@H](O)[C@H](O)[C@H](O)CO |  | inactive | inactive | inactive | inactive | inactive | inactive | inactive | inactive | inactive | inactive | inactive |  | inactive | inactive | inactive |  |  | inactive
15 | CCCCCCCCN1CCCC1=O | inactive | inactive | inactive | inactive | inactive |  |  | inactive | inactive | inactive | inactive | inactive |  | inactive | inactive | inactive | inactive | inactive | inactive
16 | CN(C)C(=O)C1(N2CCCCC2)CCN(CC[C@@]2(c3ccc(Cl)c(Cl)c3)CN(C(=O)c3ccccc3)CCO2)CC1 | inactive | inactive | inactive | inactive | inactive |  |  |  | inactive |  | inactive | inactive |  |  | 64.1 µM (active) | inactive |  |  | 
